For part of these data: Measured potencies and affinities stand elsewhere. Active and inactive are the calls of the source.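 How the source made its calls, unless noted: active means hit in primary screen, with calcium signal over 5 SD above buffer well mean in both duplicates; inactive means the rest.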
Key:
[1] = test system: TRPC4 beta (transient receptor potential cation channel C4), mouse; assay: activators of mouse TRPC4 channel, confirmation, cell-based, Fluo4 calcium, HEK293 TRPC4beta/mu-opioid, duplicates, 10 µM (AID 2426;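 active means fluorescence ratio normalized to control raised more than 50% in primary screen plus both repeat runs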;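 on activation: percent rise of integrated ratio over buffer wells lacking compound which define 0%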); conditions: Fluo4 calcium fluorescence, at 10 µM; hits give high values
[2] = test system: transient receptor potential cation channel C4 beta (TRPC4), mouse; assay: activators of mouse TRPC4 channel, confirmation, cell-based, second round, Fluo4, HEK293 TRPC4beta/mu-opioid, 1 µM (AID 2461;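 active means primary screen active and over 50% activation in each of two duplicate runs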;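 on activation: 0% = wells without test compound as baseline of integrated fluorescence ratio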); conditions: Fluo4 calcium fluorescence, at 1 µM; hits give high values
[3] = test system: TRPC4 (transient receptor potential cation channel C4 beta), mouse; assay: positive allosteric modulators of mouse TRPC4, confirmation, cell-based, second round, Fluo-4, HEK293 TRPC4beta/mu-opioid, 1 µM (AID 2554;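 active means primary screen hit whose fluorescence ratio, in both repeats, exceeds the weak agonist control mean by 3 SD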); conditions: DAMGO EC20, Fluo-4 calcium flux, at 1 µM; hits give high values
[4] = test system: TRPC4 beta (transient receptor potential cation channel C4), mouse; assay: positive allosteric modulators of mouse TRPC4, confirmation, cell-based, Fluo-4, HEK293 TRPC4beta/mu-opioid (AID 2555;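 active means primary screen hit whose calcium fluorescence ratio, in both repeats, exceeds the weak agonist control mean by 3 SD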); conditions: DAMGO EC20, Fluo-4 calcium flux, at 10 µM; hits give high values
[5] = molecular target: Short transient receptor potential channel 4 (Mus musculus) (UniProt Q9QUQ5); assay: inhibitors of mouse TRPC4 channel, confirmation, cell-based, Fluo4, HEK293 TRPC4beta/mu-opioid (AID 2636;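 active means calcium signal cut by more than 3 SD below the full-agonist control yet still positive, in both repeats and the earlier primary screen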); conditions: DAMGO, Fluo4 calcium flux, at 10 µM; hits give high values
Chain of Short transient receptor potential channel 4 (Mus musculus) (Q9QUQ5 whole entry, looked up): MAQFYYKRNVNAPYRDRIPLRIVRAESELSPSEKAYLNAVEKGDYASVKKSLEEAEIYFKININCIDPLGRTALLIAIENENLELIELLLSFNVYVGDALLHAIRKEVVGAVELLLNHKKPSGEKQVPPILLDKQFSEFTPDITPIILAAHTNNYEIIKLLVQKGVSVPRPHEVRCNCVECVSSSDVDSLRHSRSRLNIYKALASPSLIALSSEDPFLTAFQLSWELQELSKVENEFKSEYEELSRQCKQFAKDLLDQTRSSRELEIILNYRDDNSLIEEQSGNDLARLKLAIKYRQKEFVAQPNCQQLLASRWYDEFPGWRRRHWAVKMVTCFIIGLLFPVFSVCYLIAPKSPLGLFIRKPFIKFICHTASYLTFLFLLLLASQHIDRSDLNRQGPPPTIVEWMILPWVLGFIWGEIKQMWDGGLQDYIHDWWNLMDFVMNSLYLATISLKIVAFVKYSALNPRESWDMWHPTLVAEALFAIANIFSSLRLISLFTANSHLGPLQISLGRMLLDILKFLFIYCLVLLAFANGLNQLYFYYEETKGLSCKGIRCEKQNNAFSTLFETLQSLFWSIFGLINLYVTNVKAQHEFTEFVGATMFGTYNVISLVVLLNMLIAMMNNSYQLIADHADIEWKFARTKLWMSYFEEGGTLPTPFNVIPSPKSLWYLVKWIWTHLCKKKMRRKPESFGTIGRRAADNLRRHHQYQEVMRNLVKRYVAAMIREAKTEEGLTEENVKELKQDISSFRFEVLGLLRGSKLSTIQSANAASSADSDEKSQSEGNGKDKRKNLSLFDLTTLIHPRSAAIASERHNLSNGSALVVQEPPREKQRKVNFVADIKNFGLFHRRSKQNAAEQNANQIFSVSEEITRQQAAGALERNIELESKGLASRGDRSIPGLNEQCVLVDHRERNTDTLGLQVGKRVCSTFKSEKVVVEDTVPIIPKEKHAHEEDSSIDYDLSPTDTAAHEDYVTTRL

[6] = molecular target: Short transient receptor potential channel 4 (Mus musculus) (UniProt Q9QUQ5); assay: inhibitors of mouse TRPC4 channel, confirmation, cell-based, second round, Fluo4, HEK293 TRPC4beta/mu-opioid, 1 µM (AID 2637;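 active means calcium signal ratio cut to more than 3 SD under the fully stimulated control mean yet still positive, in both repeats and the primary screen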); conditions: Fluo4 calcium flux, DAMGO, at 1 µM; hits give high values
[7] = molecular target: Short transient receptor potential channel 4 (Mus musculus) (UniProt Q9QUQ5); assay: TRPC4 positive allosteric modulators, dose response, cell-based, HEK293 TRPC4/mu-opioid, Fluo-4 calcium, EC20 DAMGO (AID 434941;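 active means earlier screen potentiator hit that boosts the TRPC4 ion channel at some dose, with a dose response; inactive means no potentiation, no dose response, or not a prior hit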;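 further: calcium entry triggered by an EC20 dose of DAMGO at the co-expressed mu-opioid receptor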)
[8] = molecular target: Short transient receptor potential channel 4 (Mus musculus) (UniProt Q9QUQ5); assay: mouse TRPC4 channel inhibitors, dose response, cell-based, HEK293 TRPC4/mu-opioid, Fluo-4 calcium (AID 434942;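 active means primary screen inhibitor hit that blocks the TRPC4 channel at some tested dose, yielding a dose curve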)
[9] = molecular target: Short transient receptor potential channel 6 (Mus musculus) (UniProt Q61143); assay: inhibition of mouse TRPC6 channel, confirmation, selectivity assay for TRPC4 inhibitor project, cell-based, HEK293, membrane potential dye, duplicate (AID 434948;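 active means active in primary screen and both duplicates, each dropping signal beyond three positive-control SD with fluorescence still positive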); conditions: HEK293 TRPC6, membrane potential dye fluorescence, at 10 µM, stimulated with maximal-effect acetylcholine; hits give high values
Chain of Short transient receptor potential channel 6 (Mus musculus) (Q61143 whole entry, looked up): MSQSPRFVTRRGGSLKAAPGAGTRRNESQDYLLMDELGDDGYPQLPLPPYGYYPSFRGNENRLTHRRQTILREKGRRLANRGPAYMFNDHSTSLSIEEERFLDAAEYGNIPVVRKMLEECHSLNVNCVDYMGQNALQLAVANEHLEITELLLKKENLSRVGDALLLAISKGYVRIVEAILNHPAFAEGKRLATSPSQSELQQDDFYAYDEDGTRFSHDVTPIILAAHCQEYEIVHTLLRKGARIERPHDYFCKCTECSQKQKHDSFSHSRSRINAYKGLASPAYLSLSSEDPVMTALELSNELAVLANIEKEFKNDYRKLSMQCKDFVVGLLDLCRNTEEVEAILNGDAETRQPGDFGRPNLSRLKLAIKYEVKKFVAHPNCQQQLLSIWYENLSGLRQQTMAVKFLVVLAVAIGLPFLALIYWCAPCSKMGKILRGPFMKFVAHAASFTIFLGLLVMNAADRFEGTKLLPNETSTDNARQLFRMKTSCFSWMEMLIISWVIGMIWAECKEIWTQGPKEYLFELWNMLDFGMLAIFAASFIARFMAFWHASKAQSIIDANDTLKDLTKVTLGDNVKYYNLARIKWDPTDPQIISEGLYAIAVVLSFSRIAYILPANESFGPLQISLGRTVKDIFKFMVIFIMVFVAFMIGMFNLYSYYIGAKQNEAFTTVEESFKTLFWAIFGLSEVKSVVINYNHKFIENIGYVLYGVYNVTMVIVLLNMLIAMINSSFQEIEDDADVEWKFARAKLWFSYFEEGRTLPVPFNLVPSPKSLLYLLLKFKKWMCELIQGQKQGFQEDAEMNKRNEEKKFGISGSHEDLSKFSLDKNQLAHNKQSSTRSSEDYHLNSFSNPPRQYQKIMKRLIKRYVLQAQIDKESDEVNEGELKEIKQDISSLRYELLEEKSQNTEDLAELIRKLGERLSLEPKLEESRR

[10] = molecular target: Short transient receptor potential channel 6 (Mus musculus) (UniProt Q61143); assay: activation of mouse TRPC6 channel, confirmation, selectivity assay for TRPC4 activator project, cell-based, HEK293, membrane potential dye, duplicate (AID 434950;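 active means membrane potential signal rise above negative control mean plus 3 SD in both duplicates, also active in the earlier TRPC4 screen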;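 on activation: 0% = buffer only wells and 100% = acetylcholine maximal-effect wells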); conditions: HEK293 TRPC6, membrane potential fluorescence, at 10 µM; hits give high values
[11] = molecular target: Short transient receptor potential channel 6 (Mus musculus) (UniProt Q61143); assay: TRPC6 potentiation by TRPC4 potentiator hits, confirmation, selectivity assay for TRPC4 potentiator project, HEK293 cells, membrane potential dye, duplicate (AID 434952;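 active means compound raising the membrane signal above positive-control mean plus 3 SD in both repeats, and a primary screen hit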); conditions: HEK293 TRPC6, membrane potential dye fluorescence, at 10 µM, maximal acetylcholine added after compound; hits give high values
[12] = molecular target: Short transient receptor potential channel 4 (Mus musculus) (UniProt Q9QUQ5); assay: calcium flux activators in TRPC4/5HT1a cells, counter-screen for TRPC4 activator project, cell-based, second counter screen, HEK293 TRPC4/5HT1a, Fluo-4 (AID 434977;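 active means calcium signal rise above buffer-control mean plus 5 SD in both duplicates, and also a hit in the primary screen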;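 on activation: plate controls were assay buffer for no effect and maximal serotonin response for full effect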); conditions: Fluo-4 calcium flux, at 10 µM; hits give high values
[13] = calcium flux inhibitors in TRPC4/5HT1a cells, confirmation, counter-screen for TRPC4 inhibitor project, cell-based, second counter screen, HEK293 TRPC4/5HT1a, Fluo-4 (AID 434978;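 active means primary screen active whose calcium signal fell more than 3 SD beyond the full-serotonin control mean in both duplicate plates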;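 further: serotonin given first at submaximal then at maximal dose after compound preincubation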); conditions: Fluo-4 calcium flux, at 10 µM, serotonin added to trigger calcium flux; hits give high values
[14] = test system: TRPC4 (mouse), co-expressed with 5HT1a in HEK293; assay: calcium flux potentiators in TRPC4/5HT1a cells, confirmation, counter-screen for TRPC4 potentiator project, cell-based, second counter screen, HEK293 TRPC4/5HT1a, Fluo-4 (AID 434979;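 active means signal rise over 3 SD above mean of control wells given weak agonist, in both repeats and first screen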); conditions: Fluo-4 calcium flux, at 10 µM, serotonin added at its EC20 dose; hits give high values
[15] = calcium flux activation in mu-opioid HEK293 cells, confirmation, counter-screen for TRPC4 activator project, cell-based, HEK293 mu-opioid receptor line (AID 449723); conditions: Fluo-4 calcium fluorescence, at 10 µM; hits give high values;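 further: counter screen cells carry the mu-opioid receptor alone and lack TRPC4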
[16] = calcium flux enhancement in mu-opioid HEK293 cells, confirmation, counter-screen for TRPC4 allosteric potentiator project, cell-based, HEK293 mu-opioid receptor line (AID 449724;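 active means calcium signal rise more than 3 SD above the low-dose agonist control mean, in both duplicate plates and the primary screen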); conditions: Fluo-4 calcium flux, at 10 µM, compound added before EC20 DAMGO stimulus; hits give high values

Measured: activation

Cc1ccc(-c2nn(-c3cccc(F)c3)cc2CNCc2cccnc2)o1
active: [1] 100%
inactive: [2] | [3] | [4] | [5] | [6] | [7] | [8] | [9] | [10] | [11] | [12] | [13] | [14] | [15] | [16]

CCCc1c(O)nc(SCCN(CC)CC)[nH]c1=O
inactive: [3] | [4] | [5] | [6] | [7] | [8] | [9] | [10] | [11] | [13] | [14] | [15] | [16]
active: [1] 179% | [2] 82% | [12] 51.5%

COc1ccc(C(CNC(=O)CSc2ccccc2C)N(C)C)cc1 (stereo not given)
inactive: [3] | [4] | [5] | [6] | [7] | [8] | [9] | [11] | [12] | [13] | [14] | [15] | [16]
active: [1] 74% | [2] 73% | [10] 55%

COc1ccc(C(CNc2nc(-c3cccnc3)nc3ccccc23)N(C)C)cc1 (stereo not given)
active: [1] 235% | [2] 84% | [12] 18%
inactive: [3] | [4] | [5] | [6] | [7] | [8] | [9] | [10] | [11] | [13] | [14] | [15] | [16]

O=C(Cc1cccc(F)c1F)NC1CCCN(Cc2ccc(Cl)cc2)C1 (stereo not given)
active: [10] 37.5%
inactive: [1] | [2] | [3] | [4] | [5] | [6] | [7] | [8] | [9] | [11] | [12] | [13] | [14] | [15] | [16]

Fc1ccc(NC(=S)NCCc2ccccn2)cc1
inactive: [3] | [4] | [5] | [6] | [7] | [8] | [9] | [10] | [11] | [13] | [14] | [15] | [16]
active: [1] 199% | [2] 60% | [12] 88%

CN(C)c1ccc(-c2sc(Nc3ccccc3)n[n+]2-c2ccc(F)cc2)cc1
inactive: [2] | [3] | [4] | [5] | [6] | [7] | [8] | [9] | [11] | [13] | [14] | [16]
active: [1] 406% | [10] 45% | [12] 10.7% | [15] 274%

COCCCn1c(N)c(-c2nc3ccccc3n2C)c2nc3ccccc3nc21
active: [10] 137% | [12] 27.5% | [15] 16.7%
inactive: [1] | [2] | [3] | [4] | [5] | [6] | [7] | [8] | [9] | [11] | [13] | [14] | [16]

CC(=O)NC(CC(=O)NCC(c1ccco1)N(C)C)c1ccccc1 (stereo not given)
inactive: [3] | [4] | [5] | [6] | [7] | [8] | [9] | [10] | [11] | [12] | [13] | [14] | [15] | [16]
active: [1] 98% | [2] 78%

Clc1ccc2nc(N3CCNCC3)nc(-c3ccccc3)c2c1
active: [1] 74% | [12] 26.8% | [15] 12.1%
inactive: [2] | [3] | [4] | [5] | [6] | [7] | [8] | [9] | [10] | [11] | [13] | [14] | [16]

CC[C@@H](C)[C@H](CNC)NC[C@@H](Cc1cccc2ccccc12)NCCc1cccc(C(F)(F)F)c1
active: [1] 127% | [10] 29% | [12] 111% | [15] 25.7%
inactive: [2] | [3] | [4] | [5] | [6] | [7] | [8] | [9] | [11] | [13] | [14] | [16]

CCc1cccc(C)c1NC(=S)NCC(c1cccnc1)N(C)C (stereo not given)
inactive: [3] | [4] | [5] | [6] | [7] | [8] | [9] | [10] | [11] | [12] | [13] | [14] | [15] | [16]
active: [1] 80% | [2] 82%

COc1ccc(CNCc2cn(-c3cccc(F)c3)nc2-c2ccc(C)o2)cc1
inactive: [2] | [3] | [4] | [5] | [6] | [7] | [8] | [9] | [10] | [11] | [12] | [13] | [14] | [16]
active: [1] 156% | [15] 12.4%

O=C(O)C1C2C=CC(C2)C1C(=O)N1CCN(C/C=C/c2ccccc2)CC1 (stereo not given)
active: [1] 71% | [10] 26% | [12] 12.8%
inactive: [2] | [3] | [4] | [5] | [6] | [7] | [8] | [9] | [11] | [13] | [14] | [15] | [16]

O=C(NC1CCCN(Cc2ccc(Cl)cc2)C1)C1CCC1 (stereo not given)
active: [1] 120% | [2] 58% | [10] 47.5% | [12] 39.7%
inactive: [3] | [4] | [5] | [6] | [7] | [8] | [9] | [11] | [13] | [14] | [15] | [16]
